The list is not random: actives were taken first. Their share in the collection is about 0.37%.
MBNL1 CUG block: MBNL1-poly(CUG) RNA binding inhibition; TR-FRET MBNL1-His/biotin-(CUG)12 binding, 665/545 ratio; Potency, µM (titrated, usually from 57.5 µM), for inactives: top-dose activity change, negative = inhibition, most hits filed as inhibitors; actives 0.036% (n = 280,000); active means well fitted inhibition curve with a large enough effect in the signal ratio, with a control signal flat, not every such curve was filed as active; inconclusive means small, poorly fitted or top-dose-only effect, or effect the other way, or a change in a side signal; inactive means no such curve, though single readings can be large or run the other way; the % refers to the signal ratio; further: potency means the concentration at half of the fitted maximal effect; on the % scale 0 is the no-effect control and ±100 the full control effect
Target sequence (Q9NR56 whole entry, looked up): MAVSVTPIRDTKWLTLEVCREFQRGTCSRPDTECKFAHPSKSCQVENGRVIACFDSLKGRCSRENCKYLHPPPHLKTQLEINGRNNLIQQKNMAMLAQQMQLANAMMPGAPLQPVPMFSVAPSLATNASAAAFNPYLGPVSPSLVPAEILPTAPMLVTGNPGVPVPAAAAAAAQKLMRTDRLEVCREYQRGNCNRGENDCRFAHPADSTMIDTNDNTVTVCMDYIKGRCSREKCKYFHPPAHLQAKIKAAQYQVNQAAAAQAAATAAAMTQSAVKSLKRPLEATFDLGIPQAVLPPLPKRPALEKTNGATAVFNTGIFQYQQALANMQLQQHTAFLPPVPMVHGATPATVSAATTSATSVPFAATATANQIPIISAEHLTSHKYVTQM
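TR-FRET readout: Ex 340 nm, 665/545 nm emission ratio, normalized to buffer-only (basal) and MBNL1-(CUG)12 controls. Complex of MBNL1-His with Biotin-(CUG)12, compounds 92 nM–58 uM, incubated 60 min at room temperature.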
Epigenetic derep: epigenetic control regulation, reporter derepression; murine LDR cells, GFP reporter derepression, 30 h; actives 0.2% (n = 280,000); Potency, µM (top dose mostly 53.9 µM), inactives show top-dose GFP activation, usual class: activators; further: potency means the concentration at half of the fitted maximal effect; % of control where 0% means no effect; nearly all actives have a fitted effect of over 60% in size
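In this reporter-derepression format, murine cells bearing a silenced integrated CMV-GFP locus incubate with test compound (30 h, 37 C), then are washed and imaged; fluorescent objects of 20–120 um count as induced cells.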
PTAP TSG101 blk: blocks PTAP/TSG101 interaction to inhibit HIV-1 budding. Q99816. Fluorescence polarization, FITC-PTAP peptide / Tsg101 binding. Potency, µM (top dose mostly 115 µM), without a hit: at the top dose activity change, negative = inhibition, usual class: inhibitors. 340,000 tested, under 10 active. AID 493005; active means well fitted inhibition curve with a large enough effect in the main read-out, with a control signal flat, not every such curve was filed as active; inconclusive means small, poorly fitted or top-dose-only effect, or effect the other way, or a change in a side signal; inactive means no such curve, though single readings can be large or run the other way; further: potency means the concentration at half of the fitted maximal effect; % of control where 0% means no effect
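Tsg101 binding domain (10 uM final) was mixed with compound and a FITC-labeled PTAP peptide (50 nM final) in HEPES pH 7.5 buffer with NaCl, Tween 20, EDTA and TCEP; fluorescence polarization was read after 20 min at r.t.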
CBFb RUNX1 block: blocks binding between human CBF-beta and RUNX1; Q01196+Q13951; AID 1477; Potency, µM (highest dose often 59.8 µM), inactives show top-dose activity, negative = inhibition, actives largely listed as inhibitors; AlphaScreen CBFb-His/RUNX1-biotin binding, biochemical; 230,000 tested, under 10 active; further: % of control where 0% means no effect
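AlphaScreen binding: CBFb-His and RUNX1-biotin (30 nM each) preincubated 20 min, compound added for 15 min, then nickel and streptavidin beads for 90 min, all at room temperature. Disruption of the interaction by any mechanism counts as activity.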
Vif-APOBEC3G blk: inhibitors of Vif-APOBEC3G interaction. Q9HC16. HeLa A3G-eYFP + Vif (tagged APOBEC3G with the HIV-1 protein that degrades it), YFP fluorescence, overnight. Potency, µM (top dose mostly 46.1 µM), inactives show at the highest dose activity, negative = active, hits mostly inhibitors. actives 0.076% (n = 410,000); further: potency means the concentration at half of the fitted maximal effect; on the % scale 0 is the no-effect control and ±100 the full control effect; nearly all actives have a fitted effect of over 60% in size
Target sequence (Q9HC16 whole entry, looked up): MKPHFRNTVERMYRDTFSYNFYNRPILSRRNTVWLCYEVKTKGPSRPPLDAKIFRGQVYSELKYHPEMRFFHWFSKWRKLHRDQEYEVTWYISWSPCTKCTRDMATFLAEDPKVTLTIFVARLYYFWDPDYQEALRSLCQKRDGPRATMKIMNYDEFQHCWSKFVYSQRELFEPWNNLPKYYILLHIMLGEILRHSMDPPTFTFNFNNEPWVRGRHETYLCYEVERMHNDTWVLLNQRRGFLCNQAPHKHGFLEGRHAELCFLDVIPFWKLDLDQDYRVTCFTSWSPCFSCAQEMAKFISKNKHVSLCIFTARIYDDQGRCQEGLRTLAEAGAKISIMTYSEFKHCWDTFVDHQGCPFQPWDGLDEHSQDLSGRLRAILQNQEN
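HeLa cells stably expressing Vif and C-terminally eYFP-tagged A3G, seeded overnight at 37 deg C, then exposed to compound by pintool overnight at 37 deg C. Rise in yellow fluorescence (Ex 488/Em 500-530, Acumen) marks blocked Vif-driven A3G degradation.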
Vif-APOBEC3F blk: inhibitors of Vif-A3F interaction | Potency, µM (highest dose often 46.1 µM), inactives show at the highest dose activity, negative = active | actives 0.2% (n = 390,000) | HeLa A3F-eYFP + Vif (tagged APOBEC3F with the HIV-1 protein that degrades it), YFP fluorescence increase | AID 602313; further: potency means the concentration at half of the fitted maximal effect; % of control where 0% means no effect; nearly all actives have a fitted effect of over 65% in size
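HeLa cells stably expressing Vif plus C-terminally eYFP-tagged A3F were seeded, incubated overnight at 37 deg C, dosed with compound, incubated overnight again at 37 deg C. Yellow fluorescence (Ex 488/Em 500-530) reported blocked Vif-mediated A3F-eYFP degradation.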
* = called active by the depositor; ? = inconclusive; nt = not tested or not shown; ! = not confirmed by another sample; [ ] = remark or other dose. Unless noted, the call rests on the fitted dose curve; in most records, active means well fitted curve in the direction sought with a large enough effect; inconclusive means small, poorly fitted or top-dose-only effect, or another doubt; inactive means no such curve, though single readings can be large; an effect the other way counts as inactive or inconclusive.

SMILES	MBNL1 CUG block	Epigenetic derep	PTAP TSG101 blk	CBFb RUNX1 block	Vif-APOBEC3G blk	Vif-APOBEC3F blk
CCN(CC)CCC[C@H](C)Nc1c2ccc(Cl)cc2nc2ccc(OC)cc12	nt	3.5µM*	nt	13%[21.7 µM]	nt	nt
Cc1ccc(/C=C/C(=O)Nc2ccc([N+](=O)[O-])cc2)o1	14%	1%	-10%	6%	3%	-7%
O=C(N/N=C/c1ccc([N+](=O)[O-])o1)c1cc2c(ccc3ccccc32)o1	14%	?	0%	12%	?	7.9µM*
COc1ccc(OC)c2c(/C=C/c3c[nH]c4ccccc34)ccnc12	nt	nt	nt	nt	-8%	nt
COc1ccc2c(c1)c1nc3ccccc3nc1n2CC(=O)OC(C)C	0%	?	-7%	2%	-18%	25µM*
Cc1cc(/C=C2\C=Cc3ccccc32)cc(C)c1[N+](=O)[O-]	nt	nt	nt	nt	-5%	nt
O=C(COc1ccccc1C(=O)Nc1ccccc1)Nc1cccc([N+](=O)[O-])c1	nt	nt	nt	nt	-2%	nt
COc1cc(/C=C/C(=O)/C=C(O)/C=C/c2ccc(O)c(OC)c2)ccc1O	nt	32µM*	?	-10%	?	-4%
CN(C)c1ccc2c(c1)OC(N)=C(C#N)C2c1cccc(F)c1 (stereo not given)	?	4%	-1%	-13%	?	22µM*
Cc1ccc(Cl)cc1N1CCN(C(=O)c2cn(C3CCCCC3)c(=O)c3c2c2ccccc2n3C)CC1	nt	3%	nt	nt	4%	3%
CCCCn1c(NC(=O)c2ccco2)c(S(=O)(=O)c2ccc(C)cc2)c2nc3ccccc3nc21	42%	2%	2%	0%	?	25µM*
COc1ccc(C(=O)Nc2cccc(OCc3cc(=O)n4c5c(sc4n3)CCCC5)c2)cc1OC	nt	-2%	nt	nt	-1%	1%
Cc1cc(/C=C2/C(=O)N(C)C(=S)N2C)ccc1N1CCCC1	?	?	10%	-11%	?	?
COc1cc(OC)c(C2Nc3cccc4cccc(c34)N2)c(OC)c1	?	nt	-7%	nt	-1%	11µM*
CC(NS(=O)(=O)c1ccccc1[N+](=O)[O-])c1ccccn1 (stereo not given)	nt	nt	nt	nt	3%	nt
Cc1cc(C)n(CC(O)COCc2ccccc2)n1 (stereo not given)	6%	10µM*	-6%	5%	2%	3%
N/C(=N\O)c1cn(Cc2ccccc2Cl)c2ccccc12	-2%	nt	-3%	nt	1%	-13%
CC(C)C[C@@H](C=O)NC(=O)[C@H](CC(C)C)NC(=O)[C@H](CC(C)C)NC(=O)OCc1ccccc1	nt	1.3µM*	nt	20%	nt	nt
CN(C)c1ccc(C2CCc3ccccc3N2C(=O)c2ccccc2)cc1 (stereo not given)	nt	nt	nt	nt	2%	nt
O=C1C[C@H]2C=CCc3cccc(c32)CN1Cc1ccc(Cl)cc1	nt	nt	nt	nt	-9%	nt
CCN(CC)C(=O)Cn1c(=O)n(-c2ccccc2)c(=O)c2c3c(sc21)CCC3	-4%	-1%	-10%	-3%	0%	11µM*!
CCN1C(=NCc2cccc(Cl)c2)N[C@@H](c2cccc(C(F)(F)F)c2)C(C(=O)OC)=C1C	nt	nt	nt	nt	-8%	nt
CN(C)c1ccc(N=Nc2ccc(/C=C/c3ccnc4ccccc34)cc2)cc1	nt	nt	nt	nt	8%	nt
CCNc1ccc(Br)cc(C(=O)/C=C/c2ccc(Cl)cc2)c1=O	-1%[11.5 µM]	15%	-2%	?	?	?
CN(C)c1ccc(/C=C/C=C2/C=Cc3ccccc32)cc1	nt	nt	nt	nt	5%	nt
SMILES	MBNL1 CUG block	Epigenetic derep	PTAP TSG101 blk	CBFb RUNX1 block	Vif-APOBEC3G blk	Vif-APOBEC3F blk
COc1ccc(Cn2c3ccc(OC)cc3c3nc4ccccc4nc32)cc1	-3%	?	?	1%	-5%	?
O=C1c2ccccc2NC(c2ccc(OCc3ccccc3)c(OCc3ccccc3)c2)N1Cc1ccco1 (stereo not given)	nt	nt	nt	nt	-5%	nt
Cc1ccccc1N=C/C=C1/C=C(c2ccccc2)OC(C)(C)O1	?	22µM*	-6%	3%	1%	-3%
Cc1cc[n+](CCC2CCCCC2)c2ccccc12	nt	nt	nt	nt	4%	nt
O=C(C[n+]1csc2ccccc21)c1ccc(I)cc1	nt	nt	nt	nt	3%	nt
Cc1ccc(NC(=O)C(=O)NCC(c2cccnc2)N2CCc3ccccc3C2)cc1 (stereo not given)	nt	22µM*	nt	nt	5%	-11%
C=CCNC(=O)Nc1ccc2nc(C)sc2c1	32µM*	-2%	-3%	13%	0%	-23%
CN(C)c1ccc(N=Cc2ccncc2)cc1	nt	nt	nt	nt	-2%	nt
Cc1ccc(NC(=O)c2c(C)nc3sc(C(=O)Nc4ccc(F)cc4)c(N)c3c2-c2ccc(C)o2)c(C)c1	nt	22µM*	nt	nt	?	?
O=C(O)C1CC=CC2CCN(C3CC3)C(=O)C21 (stereo not given)	nt	nt	nt	15%	1%	nt
CCOc1cc(N(CC)CC)ccc1/C=C(/C#N)c1nc2ccccc2[nH]1	10%	7.9µM*	?	-8%	?	3.5µM*
CCNc1ccc(Br)cc(C(=O)/C=C/c2ccc3c(c2)OCO3)c1=O	18%	2%	6%	?	-29%	13µM*
CCCCC/C=N/NC(=O)c1[nH]c2ccc([N+](=O)[O-])cc2c1C	nt	1%	-1%	-12%	2%	11%
COc1ccc2c3c([nH]c2c1)C1CC2C(CC(O)C(OC)C2C(=O)O)CN1CC3 (stereo not given)	11%	3%	-14%	-12%	-2%	-6%
CN1C(=O)/C(=C/C=C2/CCCN2C)N(C)C1=S	?	0%	37%	0%	1%	-1%
Cc1ccc2c(c1)N=C(c1ccc(F)cc1)CO2	16%	0%	0%	4%	-1%	-16%
COc1ccc(C2CC(c3ccccc3)=NN2S(=O)(=O)c2ccccc2)cc1 (stereo not given)	-10%	?	18%	3%	-29%	?
Cc1cc2c(cc1C)NC(CC(=O)NCc1ccccc1)C(=O)N2 (stereo not given)	?	1%	23%	8%	3%	28µM*
CCCCN(C)CC(O)Cn1cc(/C=C/C(=O)c2ccc(OCC)cc2)c2ccccc21 (stereo not given)	20%	6%	nt	nt	-19%	0%
CCN(Cc1ccccc1)c1ccc(/C=C(\C#N)c2ccccn2)cc1	1%	?	-9%	-1%	-12%	22µM*
O=C(Nc1nnc(-c2ccc3c(c2)CCCC3)o1)c1c(F)cccc1F	-1%	0%	-7%	2%	-5%	25µM*
COc1ccccc1NC(=O)c1sc2nc(C)c(C(=O)Nc3ccc(C)cc3C)c(-c3ccco3)c2c1N	nt	8.9µM*	nt	nt	-12%	?
CC(C)(C)n1ncc2c(=O)n(Cc3ccc(Cl)cc3F)cnc21	nt	nt	nt	nt	-6%	nt
Cc1ccc(SC(=O)c2c([N+](=O)[O-])c(C)nn2C)cc1	4%	22µM*	-2%	11%	-14%	-13%
Cc1ccc(N2C(=O)CSCC2=O)cc1	-1%	0%	0%	-8%	-2%	1%
N[C@@H](CCCCNC(=O)CCCC[C@@H]1SC[C@H]2NC(=O)N[C@H]12)C(=O)O	nt	nt	nt	0.4µM*	nt	nt
